{"source": "PubChem BioAssay AID2284381", "about": "(EPA ToxCast)", "note": "Results filed as inconclusive are left out. Activity calls are given as the source filed them. The calls were made as follows: active = hit-call score of the fitted dose curve at least 0.9, where 1 is the maximum; inconclusive = response in the unintended direction; inactive = score below 0.9."}
{"test_system": "Japanese medaka Retinoid X Receptor beta (RXRb), gene 100125505", "experiment": "ATG_jmRXRb_EcoTox2: Attagene TRANS-FACTORIAL EcoTox-2 HepG2 Assay for Japanese medaka Retinoid X Receptor beta (RXRb)", "procedure": "ATG_EcoTox2 is a cell-based, multiplexed assay created by modifying the existing Attagene TRANS-FACTORIAL system to include a panel of nuclear receptors from some or all the following species: human (Homo sapiens), african clawed frog (Xenopus laevis), rainbow trout (Oncorhynchus mykiss), japanese medaka (Oryzias latipes), and zebrafish (Danio rerio). The ECOTOX2-FACTORIAL format uses HepG2, a human liver cell line, with measurements taken at 24 hours after chemical dosing in a 24-well plate. ATG_jmRXRb_EcoTox2 is one of 29 assay components calculated in the ATG_EcoTox2 assay. It is designed to make measurements of mRNA induction, a form of inducible reporter, as detected with fluorescence intensity signals by Reverse transcription polymerase chain reaction (RT-PCR) and Capillary electrophoresis technology.The assay endpoint ATG_jmRXRb_EcoTox2 was analyzed in the positive analysis fitting direction relative to DMSO as the negative control and baseline of activity. Using a type of inducible reporter, measures of mRNA for gain-of-signal activity can be used to understand the reporter gene at the transcription factor-level as they relate to the gene RXRb. Furthermore, this assay endpoint can be referred to as a primary readout, because this assay has produced multiple assay endpoints where this one serves a reporter gene function. To generalize the intended target to other relatable targets, this assay endpoint is annotated to the nuclear receptor intended target family, where the subfamily is non-steroidal.\nHuman liver HepG2 cells are transiently transfected with multiple reporter transcription units (MRTUs) in 6-well plates using FuGene 6 reagent (Roche; 3 ml FuGene/1 mg DNA). The MRTU constructs are regulated by a cis-regulating element (promoter). Each RTU expresses a GAL4-UAS that regulates the transcription of a nearby target reporter gene sequence. A major difference between the CIS and TRANS system is that in CIS activities of endogenous TFs are measured, whereas the TRANS assay evaluates changes in activities of exogenous, chimeric NR-Gal4 proteins. […] At the end of 24 hour incubation, total RNA was isolated using TriZol reagent (Invitrogen). The isolated RNA is then reverse-transcribed using oligo(dT) primer and Mo-MLV reverse transcriptase (Invitrogen) with DNAse I (Ambion) treatment for 30 min. The one-tenth of the produced cDNA was amplified by PCR using Taq DNA polymerase (Invitrogen) and two reporter sequence-specific primers. The PCR products were fluorescently labeled by primer extension with 6-arboxyfluorescein (6-FAM) 5'-labeled reporter sequence-specific primer (2 min at 95 C, 20 s at 68 C and 10 min at 72 C) and these products were digested with 5U of HpaI (New England Biolabs) for 2h at 37 C. The fragments were purified using Qiaquick PCR columns (Qiagen), analyzed on an ABI 3130xL genetic analyzer (Applied Biosystems) with peak positions identified by using a set of X-rhodamine (ROX)-labeled MapMarker1000 molecular weight standards (BioVentures). The raw capillary electrophoresis data was processed using Attagraph software (Attagene)."}
{"smiles": "CC(C)(Oc1ccc(CCNC(=O)c2ccc(Cl)cc2)cc1)C(=O)O", "outcome": "inactive"}
{"smiles": "C=C(c1ccc(C(=O)O)cc1)c1cc2c(cc1C)C(C)(C)CCC2(C)C", "AC50": "0.00302 µM (active)"}
{"smiles": "CC(C)(Oc1ccc(Cl)cc1)C(=O)O", "outcome": "inactive"}
{"smiles": "Cc1ccc(C)c(OCCCC(C)(C)C(=O)O)c1", "AC50": "50 µM (active)"}
{"smiles": "Cc1cccc(Nc2cc(Cl)nc(SCC(=O)O)n2)c1C", "AC50": "27.4 µM (active)"}
{"smiles": "C[C@@H]1C[C@H]2[C@@H]3CCC4=CC(=O)C=C[C@]4(C)[C@@]3(F)[C@@H](O)C[C@]2(C)[C@@]1(O)C(=O)COP(=O)(O)O", "outcome": "inactive"}
{"smiles": "CC(c1cc2ccccc2s1)N(O)C(N)=O", "note": "(stereo not given)", "outcome": "inactive"}
{"smiles": "CN(CCOc1ccc(CC2SC(=O)NC2=O)cc1)c1ccccn1", "note": "(stereo not given)", "AC50": "12.9 µM (active)"}
{"smiles": "Cc1nc(-c2ccc(C(F)(F)F)cc2)sc1C(=O)NCc1ccc(OC(C)(C)C(=O)O)cc1", "outcome": "inactive"}
{"smiles": "CC(C)(Oc1ccc(C2CC2(Cl)Cl)cc1)C(=O)O", "note": "(stereo not given)", "outcome": "inactive"}
